Assay outcomes (PubChem BioAssay)
HT1080-NT tox = qHTS for induction of synthetic lethality in tumor cells producing 2HG: qHTS for the HT-1080-NT fibrosarcoma cell line. HT-1080-NT fibrosarcoma viability, CellTiter-Glo ATP luminescence, 48 h. Potency, µM (series often up to 46.1 µM), most hits filed as cytotoxic. actives 1.6% (n = 360,000). AID 686970, 2013;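 also: NT is the 2HG producing partner of a matched IDH1 knockdown line; nearly all actives have a fitted effect of over 55% in size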
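Compounds were tested in concentration-response format on HT-1080-NT cells for 48 hours at 37 degrees C. Cell viability came from CellTiter-Glo luminescence; curves were classified by r2, response magnitude and activity.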
IL-1B inflam inh = qHTS for Inhibitors of Inflammasome Signaling: IL-1-beta AlphaLISA Primary Screen. actives 4.7% (n = 360,000). THP-1 LPS/ATP IL-1B secretion, AlphaLISA, 16 h; active compounds read low. activity change, % at 57.5 µM; in the data active = activity change below about -50%; inconclusive = mostly about -30% to -49%
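THP-1 cells pretreated 1 hr with compounds (up to 57.5 uM final), then stimulated with LPS (250 ng/mL final) plus ATP (1.25 mM final); secreted IL-1B measured by AlphaLISA after 16 hr, decreased signal indicating inhibition.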
ALOX12 inh = Primary qHTS assay for inhibitors of human arachidonate 12S-lipoxygenase (ALOX12): Round 2. Polyunsaturated fatty acid lipoxygenase ALOX12 (Homo sapiens), P18054. actives 1.1% (n = 580,000). purified 12hLO, xylenol orange hydroperoxide absorbance. AID 1671190, 2021. Potency, µM (highest dose often 108 µM), most hits filed as inhibitors
Target sequence (P18054 whole entry, looked up): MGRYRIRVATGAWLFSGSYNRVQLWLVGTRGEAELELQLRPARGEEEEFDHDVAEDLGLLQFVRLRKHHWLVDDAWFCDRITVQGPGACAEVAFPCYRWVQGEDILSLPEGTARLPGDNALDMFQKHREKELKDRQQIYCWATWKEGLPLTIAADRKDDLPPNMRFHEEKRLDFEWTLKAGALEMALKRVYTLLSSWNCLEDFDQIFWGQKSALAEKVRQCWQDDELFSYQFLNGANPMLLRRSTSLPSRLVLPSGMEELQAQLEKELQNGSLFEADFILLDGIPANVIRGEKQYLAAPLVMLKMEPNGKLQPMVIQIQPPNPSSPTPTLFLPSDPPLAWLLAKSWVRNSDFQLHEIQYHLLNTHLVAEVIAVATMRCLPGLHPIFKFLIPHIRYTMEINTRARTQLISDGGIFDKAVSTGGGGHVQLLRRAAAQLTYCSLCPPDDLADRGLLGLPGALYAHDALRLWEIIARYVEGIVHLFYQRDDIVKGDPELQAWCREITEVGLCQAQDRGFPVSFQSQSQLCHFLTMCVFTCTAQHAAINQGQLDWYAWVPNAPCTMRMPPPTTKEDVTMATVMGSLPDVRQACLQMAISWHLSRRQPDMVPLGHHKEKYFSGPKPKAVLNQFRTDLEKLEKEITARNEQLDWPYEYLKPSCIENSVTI
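Hydroperoxide product was detected by ferrous iron/xylenol orange as the 573 to 405 nm absorbance ratio. Arachidonic acid at 40 uM (final) was turned over for 30 min at room temperature by 150 nM human 12hLO, pH 7.0 Hepes buffer, after 15 min compound preincubation.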
DT40 TDP1 CPT = qHTS for Inhibitors of human tyrosyl-DNA phosphodiesterase 1 (TDP1): qHTS in cells in presence of CPT | Potency, µM (highest dose often 46.2 µM), usual class: inhibitors | chicken DT40 Tdp1-/-;hTDP1 cells + 20 nM CPT, ATP luminescence, 48 h | actives 12% (n = 420,000); also: nearly all actives have a fitted effect of over 55% in size
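Cell growth measured by CellTiter-Glo luminescence after a minimum 48 h, 37 C compound exposure with 20 nM CPT in Tdp1-knockout DT40 cells stably expressing hTDP1, seeded 400/well; qHTS titration format.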
HT1080 IDH1KD tx = qHTS for induction of synthetic lethality in tumor cells producing 2HG: qHTS for the HT-1080-IDH1KD cell line; HT-1080 IDH1 knockdown viability, ATP luminescence, 48 h; Potency, µM (top dose mostly 46.1 µM), most hits filed as cytotoxic; actives 2% (n = 360,000); AID 686971, 2013
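Luminescent ATP read-out (CellTiter-Glo, 10 min at room temperature) after 48 h compound exposure at 37 °C gave viability of IDH1-knockdown HT-1080 cells. Activity was normalised to DMSO and cell-free wells, then fitted as concentration-response curves.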
DT40 TDP1 no CPT = qHTS for Inhibitors of human tyrosyl-DNA phosphodiesterase 1 (TDP1): qHTS in cells in absence of CPT. Potency, µM (titrated, usually from 46.2 µM), hits mostly inhibitors. DT40 Tdp1-/- hTDP1 cells, no CPT, ATP luminescence, 48 h. actives 15% (n = 420,000). AID 686978, 2013; also: nearly all actives have a fitted effect of over 55% in size
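Growth of hTDP1-complemented DT40 Tdp1-knockout cells is measured by ATP luminescence after at least 48 hr compound exposure at 37 °C, with DMSO substituting for the 20 nM CPT used in the parallel screen.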
Of the large screens only hits and unclear results are named; the others gave an inactive call. Shown is part of a subset that was picked to be rich in hits. Unless noted, calls follow the shape of the dose curve; as a rule, active = well fitted curve in the direction sought with a large enough effect; inconclusive = small, poorly fitted or top-dose-only effect, or another doubt; inactive = no such curve, though single readings can be large; an effect the other way counts as inactive or inconclusive.

COc1cc(NC(=O)C2CCN(S(=O)(=O)c3ccc(Cl)cc3)CC2)ccc1N1CCCC1=O	none (no result: HT1080-NT tox, IL-1B inflam inh, DT40 TDP1 CPT, HT1080 IDH1KD tx, DT40 TDP1 no CPT)
CCC(C)(C)NC(=O)c1ccc2c(c1)N(CC(=O)NC1CCCC1)C(=O)C(C)(C)O2	none
O=C(c1cncc(Br)c1)N1CCC(CCOc2ccccc2F)C1 (stereo unspecified)	none (no result: HT1080-NT tox, IL-1B inflam inh, DT40 TDP1 CPT, HT1080 IDH1KD tx, DT40 TDP1 no CPT)
O=C1NC(Cc2ccc(O)cc2)c2nc3cc(Cl)ccc3c(=O)n2-c2cc(Cl)ccc21 (stereo unspecified)	IL-1B inflam inh -71, ALOX12 inh inconclusive, DT40 TDP1 CPT inconclusive, HT1080 IDH1KD tx inconclusive, DT40 TDP1 no CPT inconclusive
Cc1cc(C)n2ncc(C(=O)N3CCC(c4[nH]ncc4-c4ccccc4)CC3)c2n1	none (no result: HT1080-NT tox, IL-1B inflam inh, DT40 TDP1 CPT, HT1080 IDH1KD tx, DT40 TDP1 no CPT)
CCOCC(=O)Nc1nc2ccc(OCC)cc2s1	DT40 TDP1 CPT inconclusive, DT40 TDP1 no CPT inconclusive
Cc1cc(O)c2c(c1)C(=O)[C@@]13Oc4c5c(c(O)c6c(O)cc(C)cc46)C(=O)C[C@H](O)[C@H]5[C@@H]1[C@@H](O)CC(=O)C3=C2O	HT1080-NT tox inconclusive, DT40 TDP1 CPT 15µM, HT1080 IDH1KD tx inconclusive, DT40 TDP1 no CPT inconclusive (no result: ALOX12 inh)
CCc1ccc2ncc(S(=O)(=O)c3ccc(Cl)cc3)c(N3CCN(CC)CC3)c2c1	DT40 TDP1 CPT inconclusive, DT40 TDP1 no CPT 16µM (no result: HT1080-NT tox, IL-1B inflam inh, HT1080 IDH1KD tx)
COc1ccccc1C(=O)Nc1ccc(S(=O)(=O)Nc2nc(C)cc(C)n2)cc1	none (no result: HT1080-NT tox, IL-1B inflam inh, HT1080 IDH1KD tx)
CCc1ccc(/C=N/NC(=O)C(O)(c2ccccc2)c2ccccc2)cc1	none (no result: HT1080-NT tox, IL-1B inflam inh, DT40 TDP1 CPT, HT1080 IDH1KD tx, DT40 TDP1 no CPT)
O=C(CSCc1nc2cccnc2n1C1CCCCC1)NCc1cccc(Cl)c1	DT40 TDP1 CPT 23.1µM, DT40 TDP1 no CPT 10.3µM (no result: HT1080-NT tox, IL-1B inflam inh, HT1080 IDH1KD tx)
COc1ccc(NC2CC(=O)N(C(C)C)C2=O)cc1 (stereo unspecified)	ALOX12 inh 4µM
CCCCCCCCN1C(=O)[C@H](CC(=O)N2CCCCC2)C[C@@]2(C(=O)OC)CCCCC=C12	HT1080-NT tox inconclusive, IL-1B inflam inh inconclusive, DT40 TDP1 CPT inconclusive, HT1080 IDH1KD tx inconclusive, DT40 TDP1 no CPT 26µM
COc1ccc(NC(=O)COc2ccc(N(C)S(=O)(=O)c3ccc(C)cc3)cc2)cc1	IL-1B inflam inh inconclusive, DT40 TDP1 CPT inconclusive, DT40 TDP1 no CPT inconclusive
Cn1c(=O)c2c(ncn2CC(=O)NCCc2ccc(Cl)cc2)n(C)c1=O	none (no result: HT1080-NT tox, IL-1B inflam inh, DT40 TDP1 CPT, HT1080 IDH1KD tx, DT40 TDP1 no CPT)
CCn1c2ccccc2c2cc(NC(=O)c3cccc([N+](=O)[O-])c3)ccc21	HT1080-NT tox inconclusive, DT40 TDP1 CPT 21µM, HT1080 IDH1KD tx inconclusive, DT40 TDP1 no CPT 21µM
CCN(CC)S(=O)(=O)c1cccc(-c2nnc(SCc3ccc(Cl)cc3)n2N)c1	none (no result: HT1080-NT tox, IL-1B inflam inh, DT40 TDP1 CPT, HT1080 IDH1KD tx, DT40 TDP1 no CPT)
C=C[C@@H](C1=CC(=O)C(OC)=C(OC)C1=O)c1ccccc1	ALOX12 inh inconclusive, DT40 TDP1 CPT 1.2µM, DT40 TDP1 no CPT 0.73µM (no result: HT1080-NT tox, IL-1B inflam inh, HT1080 IDH1KD tx)
Cc1cccc(NC(=S)Nc2ccccn2)c1	ALOX12 inh 28µM, DT40 TDP1 CPT inconclusive, DT40 TDP1 no CPT 8.2µM
CN(C)S(=O)(=O)c1ccc2oc(SCCOc3ccc(F)cc3)nc2c1	none (no result: HT1080-NT tox, IL-1B inflam inh, DT40 TDP1 CPT, HT1080 IDH1KD tx, DT40 TDP1 no CPT)
COc1cc2c(cc1OC)CN(C(=O)CCNS(=O)(=O)c1ccccc1F)CC2	DT40 TDP1 no CPT inconclusive
COc1ccc(S(=O)(=O)N(C)CC(=O)Nc2cccc(C(C)=O)c2)cc1Cl	DT40 TDP1 CPT 12.6µM, DT40 TDP1 no CPT 12.6µM
O=C(NC(=S)Nc1ccc(CN2CCOCC2)cc1)c1ccc([N+](=O)[O-])cc1	DT40 TDP1 CPT inconclusive
